Assay outcomes deposited in PubChem by Broad Institute.
In the library only some 4% were active in any assay of this set; here they are far more common.
PAX8 inh HTS: PAX8 transcriptional activity inhibition; RMG-I TPO-luciferase reporter, SteadyGlo, 24 h; inhibition, % at 12.6 µM; 360,000 tested, 1.2% active; AID 652154;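 active means mean replicate inhibition at least 60% with every replicate also reaching 60%; inconclusive means only one of the two criteria is met; inactive means mean below 60% and not all replicates reaching 60%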;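 further: luciferase light reporting Pax8 driven TPO promoter activity; plate controls were median of neutral control wells for no effect and mitoxantrone controls for full effect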
MITF TRPM1 inh: MITF TRPM1 promoter inhibition in SK-MEL-5 cells | SK-MEL-5 TRPM1 promoter luciferase, 24 h | inhibition, % at 12.5 µM | 330,000 tested, 0.83% active | AID 488899;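 active means mean inhibition across replicates of 60% or more, whatever share of single replicates reaches that level; inconclusive means some that reach 60%, reason not given; inactive means mean inhibition across replicates below 60%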
Wnt act: activates Wnt/beta-catenin signaling in a reporter cell assay | activator, plate reader | activation, % at 9.35 µM | 300,000 tested, 1.2% active; in the data active means activation above about 30%, passing the limit was not always enough; inconclusive means no clear call, values can overlap the other calls;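 further: 0% = neutral control wells and 100% = positive control wells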
EWS-Fli block: EWS/Fli transcriptional activity inhibition; 350,000 tested, 0.67% active; inhibition, % at 12.6 µM; A673 NR0B1-luciferase reporter, viability-normalised;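 active means mean inhibition of at least 50% after viability correction, with every replicate also passing that limit; inconclusive means mean reaches 50% but only one of two replicates passes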;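 further: firefly luciferase signal divided by Alamar Blue viability fluorescence both relative to DMSO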
esBAF inh: blocks esBAF chromatin remodeling in mouse ES cells | 350,000 tested, 2% active | Bmi1-luciferase knock-in reporter, 24 h; 100% = twice the neutral-well signal | AID 602393 | reporter increase, % at 12.5 µM; in the data active means activation above about 40%; inconclusive means no clear call, values can overlap the other calls;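 further: 0% = median of the plate's neutral control wells and 100% = double that signal; a rise in the Bmi1 reporter signal indicates esBAF inhibition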
MITF act: increases MITF-driven TRPM1 promoter luciferase signal; SK-MEL-5 TRPM1-promoter luciferase, 24 h; % of positive control, neutral wells = 0; activation, % at 12.5 µM; 300,000 tested, 0.75% active; AID 588334;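 active means mean activation of at least 80% with every replicate also reaching 80%; inconclusive means mean reaches 80% but some replicate falls short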;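 further: 0% = neutral control wells and 100% = parthenolide positive control wells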
Starred values were filed as active, the others as inactive; ? = inconclusive; . = no result shown.

SMILES	PAX8 inh HTS	MITF TRPM1 inh	Wnt act	EWS-Fli block	esBAF inh	MITF act
O=C(c1cc(COc2ccc(F)cc2F)on1)N1CC2C[C@@H]3CC1C[C@H](C2)C3	-181.9	-83.4	22.5	-75.2	55.2*	?
C[C@@H]1CCCCO[C@H](CN(C)C(=O)Nc2ccc3c(c2)OCO3)[C@@H](C)CN([C@@H](C)CO)C(=O)c2cc(NC(=O)c3ccncc3)ccc2O1	.	.	.	-14.1	-0.6	.
Cc1nn(C)cc1C(C)NC(=O)c1cc(COc2ccc(F)c(F)c2)on1 (stereo not drawn)	-36.2	-14.7	0.9	-27.4	13.0	13.0
Cn1c(NCCc2ccncc2)nc2cc(-c3ccsc3)sc2c1=O	24.4	.	-2.6	-10.6	10.3	.
O=C(Nc1ccc(Cl)cc1)N[C@@H]1CC[C@H](CCNC(=O)c2ccccc2F)O[C@H]1CO	-55.0	.	.	1.4	-3.5	.
COc1ccc(C(=O)Nc2nnc(SCC(=O)Nc3ccc(NC(C)=O)cc3)s2)c(OC)c1	0.8	-57.2	35.6*	-82.5	36.8	51.9
COc1cc2ccccc2cc1C(=O)Nc1ccccc1N1CCCC1	28.8	11.9	0.2	10.6	-0.6	-11.3
CC(=O)Nc1ccc2[nH]ccc2c1	-1.3	0.6	-5.0	-4.2	-8.5	-1.9
CCCCOc1ccc(C(=O)NCCc2ccccc2)cc1	-113.8	-26.7	14.2	-17.4	21.6	25.8
Cc1ccc(NC(=O)c2ccc3nc[nH]c3c2)c(O)c1	-43.3	-23.4	6.9	-42.2	50.5*	27.1
CCC(=O)Nc1c(C)nn(-c2ccc(C)c(C)c2)c1C	-8.9	-1.9	-1.7	-4.2	.	4.9
O=C(c1nnsc1S(=O)(=O)c1ccc(Cl)cc1)N1CCOCC1	93.4*	73.4*	-0.7	1.0	.	-71.8
COc1cccc(S(=O)(=O)Nc2ccc3c(c2)C(=O)N(C)[C@H]2CC[C@H](CC(=O)Nc4ccc(C(C)C)cc4)O[C@@H]2CO3)c1	66.1*	.	.	11.4	4.2	.
Nc1ccc(OCc2ccccc2)cc1[N+](=O)[O-]	-56.7	-13.7	14.2	-50.8	43.7*	16.4
C[C@@H]1CN([C@H](C)CO)C(=O)Cc2cc(NC(=O)Nc3ccc4c(c3)OCO4)ccc2O[C@@H]1CN(C)S(=O)(=O)c1ccccc1	.	.	.	-5.2	-0.6	.
CN(C)S(=O)(=O)c1cccc(-c2cn3cc(Cl)ccc3n2)c1	.	-47.4	.	.	45.1*	47.8
CCCN1C[C@H](C)[C@H](OC)CN(C)C(=O)c2cc(NC(=O)c3cccc(OC)c3)ccc2OC[C@H]1C	.	.	.	-7.3	0.4	.
O=C1c2ccccc2/C(=C\c2ccc3[nH]ccc3c2)N1c1ccccc1	6.9	-21.2	26.3	-47.8	45.3*	25.8
CC1=NN(c2nc(-c3ccc(C)cc3)cs2)C(=O)C1N=Nc1ccccc1O (stereo not drawn)	-14.3	68.9*	2.0	-11.2	.	-68.2
Fc1ccc(CNc2ncnc3c2cnn3-c2ccccc2)cc1	.	-33.5	-0.7	.	48.7*	32.1
COCC(=O)Nc1ccc2c(c1)[C@H]1C[C@H](CC(=O)NCc3cccc(F)c3)O[C@@H](CO)[C@H]1O2	-14.8	.	.	-8.7	-0.3	.
COC(=O)Cn1c(O)c(N=NC(=O)CNC(=O)c2ccc3c(c2)OCCO3)c2ccccc21	9.6	-7.2	0.4	.	5.7	7.8
Nc1nc(N)c2cc([N+](=O)[O-])ccc2n1	18.6	13.8	-1.1	4.3	-4.5	-8.3
CC1CCC(C(C)C)C(OC(=O)C[n+]2cc(-c3ccc(Cl)cc3)n3c2CCC3)C1 (stereo not drawn)	41.1	29.2	-2.2	13.7	.	-28.0
COc1cccc(C(=O)O/N=C(\N)c2ccc([N+](=O)[O-])cc2)c1OC	.	-80.9	.	.	20.7	84.4*
SMILES	PAX8 inh HTS	MITF TRPM1 inh	Wnt act	EWS-Fli block	esBAF inh	MITF act
CC(C)CC[n+]1ccccc1/C=C/c1ccc(N(C)C)cc1	82.3*	73.0*	-11.6	48.8	-19.3	-70.3
C=CCNc1nc(-c2ccc(OC)cc2OC)cs1	-135.6	-65.7	.	.	54.7*	77.9
CCC(=O)N[C@@H]1C=C[C@H](CC(=O)NCCN2CCCCC2)O[C@H]1CO	-8.2	.	.	5.9	-3.6	.
O=C(NCCc1ccccc1F)c1ccc2c(c1)OCCO2	110.2*	88.4*	-13.0	90.3*	-83.4	-85.0
Cc1ccc2c(c1)c1c(n2C)C(C(N)=O)CCC1 (stereo not drawn)	14.3	3.7	3.6	.	-0.5	-2.0
C[C@H](CO)N1C[C@H](C)[C@@H](CN(C)Cc2ccccc2F)Oc2cc(C3=CCCC3)ccc2S1(=O)=O	.	.	.	18.0	-9.4	.
CC(/C=N/NC(=O)c1cccnc1)=C\c1ccccc1	-134.4	-46.1	34.5*	-42.0	50.4	55.1
CC(C)Oc1ccc(C2CC(=O)N(c3cccc(C(=O)O)c3)C2=O)cc1 (stereo not drawn)	-49.3	-19.2	11.5	.	55.8*	23.4
COc1ccc(S(=O)(=O)N(C)C[C@@H]2OCCCC[C@@H](C)Oc3ccc(NC(=O)CCCN(C)C)cc3C(=O)N([C@@H](C)CO)C[C@H]2C)cc1	-14.7	.	.	-9.6	3.8	.
COc1ccc(NC(=O)c2ccc(-c3ccc(C)c4ccccc34)o2)cc1	-26.9	-7.0	10.7	-12.6	9.7	8.5
CO[C@H]1CC[C@H]2CCN(C)C(=O)[C@H](C)[C@H](OC)CN(C)C(=O)c3cccc(C#N)c3OC[C@@H]1O2	-4.5	.	.	-4.3	2.4	.
COP(=O)(OC)c1ccc(NCc2cc(O)ccc2O)cc1	-2.3	-11.4	2.4	-0.6	.	11.7
CC(=O)c1c(C)[nH]c(C(=O)OCC(=O)c2ccc(C)s2)c1C	-83.4	-64.3	20.8	-61.3	56.2*	61.8
CC(C)NC(=O)N1[C@H](CO)[C@@H](c2ccccc2)[C@H]1CNC(=O)CN(C)C	6.1	.	.	-6.8	1.7	.
CCCCCCCC(=O)N/N=C/c1ccc([N+](=O)[O-])o1	-8.9	36.8	-0.7	-2.0	0.1	-34.4
Cc1ccc(NC(=S)NC(=O)c2cccs2)cc1F	-204.4	-91.1	2.6	-49.3	81.2*	92.9*
N#C/C(=C1\CCCN1)c1ccc2ccccc2n1	.	5.9	.	.	8.3	-5.0
Cc1nc(N2[C@H](CO)[C@H](c3ccccc3)[C@H]2CNCC2CCCC2)sc1C	.	.	.	-0.4	.	.
O=C(Nc1ccc(C(F)(F)F)cc1)Nc1ccc2c(c1)[C@@H]1C[C@@H](CC(=O)N3CCc4ccccc4C3)O[C@H](CO)[C@@H]1O2	75.9*	.	.	-0.5	-3.6	.
COc1ccccc1C(=O)Nc1ccc2c(c1)C(=O)N(C)C[C@H](OC)[C@@H](C)CN(C)[C@@H](C)CO2	-6.1	.	.	-5.2	-3.2	.
O=c1[nH]cnc2sc(-c3ccccc3)cc12	.	-50.2	10.7	.	48.8*	49.3
CN(CC(=O)Nc1cccc(F)c1)C(=O)CCNC(=O)c1ccco1	4.4	1.0	48.9*	1.8	.	0.0
CC(=O)Nc1cc(F)c2c(c1F)Cc1cc(F)ccc1-2	-181.0	-44.2	-0.2	-99.7	103.5*	49.9
O=C(Nc1ccc2ccccc2c1)c1cccc(F)c1	-96.6	-119.9	45.6*	-81.5	49.9*	123.0*
CC(=O)Cn1nnc2sc(-c3ccccc3)cc2c1=O	-138.3	-88.2	12.2	-35.0	.	88.8*
